Data reported in PubChem BioAssay AID588852 (The Scripps Research Institute Molecular Screening Center, 2011).
The whole screen tested about 360,000 compounds, of which about 4,600 (1.3%) were called active.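 The calls were made as follows: active = percent inhibition above its own plate's cutoff, namely the mean of that plate's compound wells plus 3 SD; inactive = the rest.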 Shown is part of a subset that was picked to be rich in actives.

What follows are compounds tested against Muscarinic acetylcholine receptor M1 (Homo sapiens) (UniProt P11229) (assay: human M1 muscarinic receptor antagonists, primary screen, CHO-K1 cells, Fluo-8 calcium fluorescence, 1536-well (AID 588852;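 also: peak over basal fluorescence ratio during 140 s after agonist addition; 0% = ACh EC80 plus DMSO and 100% = DMSO alone without agonist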)). Conditions: CHO-K1 hM1, Fluo-8 calcium fluorescence, ACh EC80 antagonist; at 3 µM; stronger effect = higher value.
Muscarinic acetylcholine receptor M1 (Homo sapiens), sequence (P11229 whole entry, looked up): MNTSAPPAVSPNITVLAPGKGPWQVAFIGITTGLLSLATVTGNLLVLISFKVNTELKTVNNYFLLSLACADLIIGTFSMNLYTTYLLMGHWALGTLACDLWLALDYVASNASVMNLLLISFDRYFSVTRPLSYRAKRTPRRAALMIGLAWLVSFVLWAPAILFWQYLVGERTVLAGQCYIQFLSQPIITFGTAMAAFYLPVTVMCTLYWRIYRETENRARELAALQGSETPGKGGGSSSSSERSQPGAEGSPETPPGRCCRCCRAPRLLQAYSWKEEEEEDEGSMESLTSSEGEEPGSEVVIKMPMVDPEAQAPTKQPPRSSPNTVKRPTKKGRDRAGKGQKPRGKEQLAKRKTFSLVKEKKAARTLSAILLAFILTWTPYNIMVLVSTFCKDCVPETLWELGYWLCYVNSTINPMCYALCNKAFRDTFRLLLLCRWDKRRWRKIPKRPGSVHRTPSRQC

inhibition, active:
COc1ccc(C[C@H]2CN3C(=NC[C@H]3C)N2CCNC(=O)CCC2CCCCC2)cc1 38.6%, N#C/C(=C/c1ccc(N2CCCCC2)o1)C(=O)NCCc1c[nH]c2ccccc12 44.3%, CCN(CC)CCNC(=O)c1ccc(NC(=O)c2cc(-c3ccncc3)nc3ccccc23)cc1 45.5%, COc1cccc(/C=N/Nc2cc(C)nc(-c3ccccc3O)n2)c1O 37%, CN1CCN(C(=O)N2c3ccccc3CCc3ccccc32)CC1 96.2%

inhibition, inactive:
COC(=O)CCCCC1=CCC2C(=O)C=C(O)C2C1 (stereo unspecified) 4.53%, COc1ccc(C(O)(C2CCCCC2)C(CN2CCCC2)c2ccccc2)cc1 (stereo unspecified) 10.3%, COc1ccc(Cl)cc1NC(=O)CN(C)C(=O)c1cc2ccccc2cc1OC -2.48%, CN(C)C(=O)c1cccc(-c2cnc3sc(NCc4ccc5c(c4)OCO5)nn23)c1 -4.01%, Cn1c(-c2ccc(C(F)(F)F)cc2)cc2onc(-c3ccccc3)c2c1=O 2.31%, CC[C@@H](C)[C@@H]1CN([C@@H](C)CN2CCC[C@H]2CN2C(N)=NC[C@H]2C(C)C)C(=N)N1CCc1ccc(Cl)c(Cl)c1 16.5%, COc1cc(NC(=O)COc2ccccc2Cl)ccc1NC(=O)C(C)C 6.01%, Cc1ccc(-c2cnc(C(O)c3cc(Cl)cc(Cl)c3)[nH]2)cc1 (stereo unspecified) 10.3%, CCc1nc2c(=O)[nH]cnc2o1 -5.65%, COc1ccccc1NC(=S)N1CCN(c2ccc(F)cc2)CC1 -20.2%, O=C(O)CC/C(=N\NC(=O)c1ccc(F)cc1)c1ccc(Br)cc1 -10.2%, CN(Cc1ccccc1)CC(O)COc1ccc(CNCc2cc3ccccc3s2)cc1 (stereo unspecified) 15.1%, COc1ccccc1NC(=S)NC(=O)C(C)C -7.13%, O=c1c2c(nc3n1CCCCC3)sc1c(O)cccc12 -13.7%, CSc1nsc(SC)c1NC(=O)OC1CCCCC1 -9.68%, CCC1Sc2ccc(S(=O)(=O)CCC(=O)NCc3cccs3)cc2NC1=O (stereo unspecified) -5.05%, C=CCOc1ccc(/C=C/C(=O)OCC(=O)NCC2CCCO2)cc1 (stereo unspecified) -1.61%, COc1cc(OC)cc(C(=O)NC(=S)N2CCN(c3ccc(C(F)(F)F)cc3[N+](=O)[O-])CC2)c1 -3.37%, CSc1ccc(CN2C(=O)NC3(CCCCCC3)C2=O)cc1 8.79%, Cc1nn(-c2ccccc2)c2sc(C(=O)N(Cc3ccco3)C(C)C(=O)NC(C)(C)C)cc12 (stereo unspecified) -7.09%, OC[C@@H]1CN(Cc2cccs2)C[C@H](n2cnc3c(NC4CCCC4)ncnc32)O1 -11.8%
